Measured values reported in PubChem BioAssay (EPA / NIEHS).
Values joined by “and” are separate entries in the source; they are usually repeats but may differ in a detail not shown here. Equal entries are not always repeated. Active and inactive are the calls of the source. The calls were made as follows: active = hit-call score of the fitted dose curve at least 0.9, where 1 is the maximum; inactive = score below 0.9.

What was measured:
[1] = read-out: Macrophage colony-stimulating factor (MCSF), CSF1 (gene 1435); assay: BSK_hDFCGF_MCSF: BioMAP Diversity Plus: hDFCGF Assay for Macrophage colony-stimulating factor (MCSF) Biomarker Activity (AID 2283060); conditions: primary human foreskin fibroblasts; actives raise or lower the signal
Outline: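 Human foreskin fibroblast primary cultures; M-CSF measured by ELISA 24 hours after chemical dosing. Bidirectional fitting relative to DMSO, with overt cytotoxicity tracked by parallel SRB total-protein staining (0.1% SRB, 10% TCA fixation, 560 nm).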

[2] = BSK_hDFCGF_SRB: Viability Assessment in the BioMAP Diversity Plus: hDFCGF Assay (AID 2283061); conditions: primary human foreskin fibroblasts;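 also: cells exposed to compound for 24 h before the read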
Outline: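 Human foreskin fibroblasts in 96-well plates were treated 24 h. Total protein was measured by 0.1% SRB staining after 10% TCA fixation, read at 560 nm. Data were fitted bidirectionally against DMSO.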

[3] = read-out: TIMP metallopeptidase inhibitor 1 (TIMP1), TIMP1 (gene 7076); assay: BSK_hDFCGF_TIMP1: BioMAP Diversity Plus: hDFCGF Assay for TIMP metallopeptidase inhibitor 1 (TIMP1) Biomarker Activity (AID 2283062); conditions: primary human foreskin fibroblasts; actives raise or lower the signal
Outline: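 Human foreskin fibroblast primary cultures dosed for 24 h; secreted/surface TIMP-1 quantified by ELISA. Bidirectional curve fitting against DMSO baseline; cytotoxicity tracked in parallel cultures by SRB total-protein staining.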

[4] = read-out: Matrix Metallopeptidase 1 (MMP1), MMP1 (gene 4312); assay: BSK_hDFCGF_MMP1: BioMAP Diversity Plus: hDFCGF Assay for Matrix Metallopeptidase 1 (MMP1) Biomarker Activity (AID 2283064); conditions: primary human foreskin fibroblasts; actives raise or lower the signal
Outline: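 hDFCGF primary fibroblasts (human foreskin); chemical added; 24 h; MMP1 by ELISA; bidirectional fit vs DMSO.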

[5] = read-out: Vascular cell adhesion molecule 1 (VCAM1), VCAM1 (gene 7412); assay: BSK_hDFCGF_VCAM1: BioMAP Diversity Plus: hDFCGF Assay for Vascular cell adhesion molecule 1 (VCAM1) Biomarker Activity (AID 2283065); conditions: primary human foreskin fibroblasts; actives raise or lower the signal;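 as to AC50: VCAM-1 protein level quantified by ELISA after 24 h chemical exposure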
Outline: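 Human foreskin fibroblast primary cells dosed with chemical, VCAM-1 measured by ELISA at 24 h. Bidirectional curve fitting relative to DMSO as negative control/baseline.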

[6] = read-out: Plasminogen activator inhibitor-1 (PAI1), SERPINE1 (gene 5054); assay: BSK_hDFCGF_PAI1: BioMAP Diversity Plus: hDFCGF Assay for Plasminogen activator inhibitor-1 (PAI1) Biomarker Activity (AID 2283066); conditions: primary human foreskin fibroblasts; actives raise or lower the signal
Outline: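 Primary dermal fibroblasts (human foreskin), hDFCGF system; compound 24 h; PAI-1 by ELISA; bidirectional fit vs DMSO control.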

[7] = read-out: Intercellular Adhesion Molecule 1 (ICAM1), ICAM1 (gene 3383); assay: BSK_KF3CT_ICAM1: BioMAP Diversity Plus: KF3CT Assay for Intercellular Adhesion Molecule 1 (ICAM1) Biomarker Activity (AID 2283067); conditions: primary human keratinocytes with fibroblasts; actives raise or lower the signal
Outline: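 Human keratinocyte–foreskin fibroblast co-culture was treated for 24 h. Cell-surface ICAM-1 was quantified by ELISA, fitted bidirectionally relative to DMSO. Cytotoxicity was checked in parallel cultures by SRB total-protein staining.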

[8] = read-out: Interferon-gamma inducible Protein 10 (IP10), CXCL10 (gene 3627); assay: BSK_KF3CT_IP10: BioMAP Diversity Plus: KF3CT Assay for Interferon-gamma inducible Protein 10 (IP10) Biomarker Activity (AID 2283068); conditions: primary human keratinocytes with fibroblasts; actives raise or lower the signal
Outline: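 ELISA read-out of IP-10 after 24 h chemical dosing of human skin primary co-culture (keratinocytes, foreskin fibroblasts). Gain or loss of signal relative to DMSO, bidirectional curve fit.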

[9] = BSK_KF3CT_SRB: Viability Assessment in the BioMAP Diversity Plus: KF3CT Assay (AID 2283069); conditions: primary human keratinocytes with fibroblasts;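 also: total protein by sulforhodamine B staining as a cytotoxicity measure; read 24 h after compound addition; fitted for both signal gain and loss against DMSO baseline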
Outline: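 Keratinocytes co-cultured with foreskin fibroblasts (human primary); chemical added, 24 h; fix 10% TCA, stain 0.1% SRB, A560. Bidirectional fit vs DMSO.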

[10] = read-out: Monokine induced gamma interferon (MIG), CXCL9 (gene 4283); assay: BSK_hDFCGF_MIG: BioMAP Diversity Plus: hDFCGF Assay for Monokine induced gamma interferon (MIG) Biomarker Activity (AID 2283063); conditions: primary human foreskin fibroblasts; actives raise or lower the signal
Outline: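 MIG/CXCL9 measured by ELISA 24 h after dosing primary human skin fibroblasts. Activity fitted in both directions against DMSO controls. Cytotoxicity was checked in parallel cultures by SRB staining read at 560 nm.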

## Nc1ccc(C(=O)O)cc1
[1]
  outcome: inactive
[2]
  outcome: inactive
[3]
  outcome: inactive
[4]
  outcome: inactive
[5]
  outcome: inactive
[6]
  outcome: inactive
[7]
  outcome: inactive
[8]
  outcome: inactive
[9]
  outcome: inactive

## CC(C)[N+](C)(CCOC(=O)C1c2ccccc2Oc2ccccc21)C(C)C
[1]
  outcome: inactive
[2]
  outcome: inactive
[3]
  outcome: inactive
[10]
  outcome: inactive
[4]
  outcome: inactive
[5]
  outcome: inactive
[7]
  outcome: inactive
[8]
  outcome: inactive
[9]
  outcome: inactive

## O=C1CCCCCCCCCCCN1
[1]
  outcome: inactive
[2]
  outcome: inactive
[3]
  outcome: inactive
[10]
  outcome: inactive
[4]
  outcome: inactive
[5]
  outcome: inactive
[6]
  outcome: inactive
[7]
  outcome: inactive
[8]
  outcome: inactive
[9]
  outcome: inactive

## CC/C=C\C/C=C\C/C=C\CCCCCCCC(=O)OC
[1]
  AC50: 8.71 µM (active)
[2]
  AC50: 6.53 µM (active)
[3]
  AC50: 10.7 µM (active)
[10]
  AC50: 11.1 µM (active)
[4]
  AC50: 12.3 µM (active)
[5]
  AC50: 8.22 µM (active)
[7]
  AC50: 12.3 µM (active)
[8]
  AC50: 20 µM (active)
[9]
  AC50: 20 µM (active)

## C=CC(=O)OCC(C)OCC(C)OCC(C)OC(=O)C=C (centres undefined)
[1]
  AC50: 20 µM (active)
[2]
  AC50: 6.59 µM (active)
[3]
  AC50: 11 µM (active)
[4]
  AC50: 27.5 µM (active)
[5]
  AC50: 8.28 µM (active)
[6]
  AC50: 6.86 µM (active)
[7]
  AC50: 18.1 µM (active)
[8]
  AC50: 28.1 µM (active)
[9]
  AC50: 31.9 µM (active)

## CC=C(C)C=CC=C(C)C
[1]
  AC50: 3.97 µM (active)
[2]
  outcome: inactive
[3]
  outcome: inactive
[10]
  outcome: inactive
[4]
  outcome: inactive
[5]
  AC50: 6.06 µM (active)
[7]
  outcome: inactive
[8]
  outcome: inactive
[9]
  outcome: inactive

## CCCCCCCCC(CO)CCCCCC (centres undefined)
[1]
  AC50: 4.32 µM (active)
[2]
  AC50: 2 µM (active)
[3]
  outcome: inactive
[10]
  outcome: inactive
[4]
  outcome: inactive
[5]
  outcome: inactive
[7]
  outcome: inactive
[8]
  outcome: inactive
[9]
  outcome: inactive

## Oc1ccccc1Cc1ccccc1O
[1]
  outcome: inactive
[2]
  AC50: 1.22 µM (active) and 191 nM (active)
[3]
  outcome: inactive
[4]
  outcome: inactive
[5]
  outcome: inactive
[6]
  outcome: inactive
[7]
  outcome: inactive
[8]
  outcome: inactive
[9]
  outcome: inactive

## CCCCCCCCCCCC(=O)N(C)CC(=O)O
[1]
  outcome: inactive
[2]
  outcome: inactive
[3]
  outcome: inactive
[10]
  outcome: inactive
[4]
  outcome: inactive
[5]
  outcome: inactive
[6]
  outcome: inactive
[7]
  outcome: inactive
[8]
  outcome: inactive
[9]
  outcome: inactive

## O=C1CCCCCCCCCCC1
[1]
  outcome: inactive
[2]
  outcome: inactive
[3]
  outcome: inactive
[10]
  outcome: inactive
[4]
  outcome: inactive
[5]
  outcome: inactive
[6]
  outcome: inactive
[7]
  outcome: inactive
[8]
  outcome: inactive
[9]
  outcome: inactive

## CCc1cccc(C)c1N(C(=O)CS(=O)(=O)O)C(C)COC (centres undefined)
[1]
  outcome: inactive
[2]
  outcome: inactive
[3]
  outcome: inactive
[4]
  outcome: inactive
[5]
  outcome: inactive
[6]
  outcome: inactive
[7]
  outcome: inactive
[8]
  outcome: inactive
[9]
  outcome: inactive

## Fc1ccc(Br)cc1
[1]
  outcome: inactive
[2]
  outcome: inactive
[3]
  outcome: inactive
[10]
  outcome: inactive
[4]
  outcome: inactive
[5]
  outcome: inactive
[7]
  outcome: inactive
[8]
  outcome: inactive
[9]
  outcome: inactive

## O=C(O)C(F)(F)C(F)(F)C(F)(F)C(F)(F)C(=O)O
[1]
  outcome: inactive
[2]
  outcome: inactive
[3]
  outcome: inactive
[4]
  outcome: inactive
[5]
  outcome: inactive
[6]
  outcome: inactive
[7]
  outcome: inactive
[8]
  outcome: inactive
[9]
  outcome: inactive

## Nc1cccc(N)n1
[1]
  outcome: inactive
[2]
  outcome: inactive
[3]
  outcome: inactive
[10]
  outcome: inactive
[4]
  outcome: inactive
[5]
  outcome: inactive
[7]
  outcome: inactive
[8]
  outcome: inactive
[9]
  outcome: inactive
